Measured values reported in PubChem BioAssay AID696 (Sanford-Burnham Center for Chemical Genomics, 2007).
Among all 96,000 compounds or so, about 1,200 (1.2%) were called active. Cut-off read from the data, not from the text of the source: active = activation fold above about 2; inactive = the rest. The entries come from a sample that favours actives as a whole.

biological target: Alkaline phosphatase, placental type (Homo sapiens) (UniProt P05187); experiment: activation of human placental alkaline phosphatase – biochemical, luminescence, HTS (AID 696); details: purified PLAP enzyme, luminescent substrate read-out; at 20 µM; stronger effect = higher value
Sequence (P05187 whole entry, looked up): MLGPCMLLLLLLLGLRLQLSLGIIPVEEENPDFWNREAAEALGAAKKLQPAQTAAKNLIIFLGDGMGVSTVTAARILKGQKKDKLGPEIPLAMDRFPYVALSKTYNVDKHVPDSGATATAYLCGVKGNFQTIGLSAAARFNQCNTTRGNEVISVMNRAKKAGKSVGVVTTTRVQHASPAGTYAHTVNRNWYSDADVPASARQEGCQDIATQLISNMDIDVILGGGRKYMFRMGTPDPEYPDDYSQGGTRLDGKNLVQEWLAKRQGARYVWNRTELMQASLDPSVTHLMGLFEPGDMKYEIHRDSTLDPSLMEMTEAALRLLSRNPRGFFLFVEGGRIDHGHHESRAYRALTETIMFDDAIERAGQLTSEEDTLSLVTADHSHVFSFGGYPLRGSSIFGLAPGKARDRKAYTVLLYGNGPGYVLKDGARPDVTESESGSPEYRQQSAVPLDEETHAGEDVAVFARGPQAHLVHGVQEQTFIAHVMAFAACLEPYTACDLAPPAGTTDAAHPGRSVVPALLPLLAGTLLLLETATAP

Activation fold, active:
Oc1c(C(c2cccs2)N2CCN(c3ccc(F)cc3)CC2)sc2ncnn12 (centres undefined) 2
Cc1ccccc1C(OCC(O)CN1CCCCC1CCO)c1ccccc1 (centres undefined) 2.1
Cc1cccc(N2C(=O)SC(N(CC(=O)O)c3cccc(C)c3)C2=O)c1 (centres undefined) 2.2
C=CCNC(=S)NNc1ncnc2sc3c(c12)CC(C)(C)OC3 2.2
CCN(C(=O)CSc1ncn[nH]1)c1cccc2ccccc12 2.3
CC(C)(C)c1ccc(C(=O)NNC(=O)Cc2ccccc2)cc1 2.1
CCOc1ccc2nc(N3CCCN(C(=O)Nc4ccccc4C)CC3)c(C#N)cc2c1 2
Cc1[nH][nH]c(=O)c1C(c1ccc(-c2ccc(Cl)cc2)o1)c1c(C)[nH][nH]c1=O 2.2
O=C(/C=C/NNC(=O)c1cccc(Br)c1)c1ccccc1 2
O=C(CN1C(=O)COc2ccccc21)Nc1ccc(F)cc1 2.5
O=C(Nc1ccc(-n2ccnc2P(=O)(O)c2ccccc2)cc1)c1ccccc1Br 2.1
CC1CC(c2ccccc2)n2nc(NC(=O)c3cccs3)nc2N1 (centres undefined) 2.1
Cc1nn(C)cc1C(=O)NNC(=S)Nc1ccc(Cl)cc1 2.2
Cc1cccc(NC(=O)CSc2nnc(CCCCCNC(=O)OC(C)(C)C)o2)c1C 2.4
O=C(COC(=O)c1n[nH]c2ccccc12)NCc1ccccc1 2.2
CCOc1ccccc1N(CC(=O)NC1CCCCC1)C(=O)CCCC(=O)Nc1ccccn1 2
Nc1nc(SCCOc2ccccc2)n[nH]1 2
CCOC(=O)c1[nH]cnc1C(=O)NC1CCCCC1 2.2
CCCc1nnc(NC(=O)CN2C(=O)c3ccccc3S2(=O)=O)s1 2.2
COc1cccc2sc(Nc3nc(C)c(C(C)=O)s3)nc12 2.4
Cn1c(-c2sc3cc(C(F)(F)F)cnc3c2-c2ccccc2)n[nH]c1=S 2.6

Activation fold, inactive:
Cc1ccc(S(=O)(=O)Nc2nc(C)cc(-n3nc(C)cc3C)n2)cc1 1.4
COc1cccc(N2C(=O)CC(N3CCN(S(=O)(=O)c4ccccc4)CC3)C2=O)c1 (centres undefined) 1.4
O=C(CCCOc1ccccc1)NCc1ccco1 1.1
Cc1cc(/C=C2/SC(=O)N(CC(=O)OC(C)C)C2=O)c(C)n1C 1
CCOC(=O)c1c(NC(=O)CCCN2CCOCC2)sc2c1CC(C)(C)OC2 1.5
O=C(CCOc1ccccc1)NCc1ccccc1 0.8
CCN1CCN(C(c2cccnc2)c2cc(Cl)c3cccnc3c2O)CC1 (centres undefined) 1.7
O=C(Nc1ccccc1)c1cccnc1Nc1ccccc1 0.8
COc1ccccc1CCNC(=O)c1cnccn1 1.2
COc1ccc(C2=NOC3(CC(=O)N(c4ccc(C)cc4)C3=O)C2)cc1 (centres undefined) 1.2
COc1ccc(C(=O)c2c(C)oc3cc([N+](=O)[O-])c(O)c([N+](=O)[O-])c23)cc1 0.9
CCn1c(Cc2cccs2)nnc1SCC(=O)c1ccc(C)cc1 1.5
O=C(c1cccs1)N1CCN(Cc2ccc3c(c2)OCO3)CC1 1.2
O=C(COc1ccc(Br)cc1F)NC1CCN(Cc2ccccc2)CC1 1.7
CC(C)(C)c1ccc(C(=O)CSc2ncn[nH]2)cc1 1.5
CO/N=C(/CS(=O)(=O)c1ccc(Br)cc1)c1ccc(OC)cc1 1.6
CCOc1ccc2nc(NCCNS(=O)(=O)c3ccccc3)c(C#N)cc2c1 1
CN(C)S(=O)(=O)c1ccc(NC(=O)COC(=O)c2n[nH]c3ccccc23)cc1 1
CC(C)(O)C(=O)NN(C(=O)c1ccccc1)c1cccc(Br)c1 0.9
CCCCC(=O)N/N=C(\C)CC(=O)Nc1cc(Cl)ccc1OC 0.9
Cc1[nH]c(=O)c(C(=O)/C=C/c2ccccc2)c2c1CCCC2 1.2
O=P(O)(CP(=O)(c1ccccc1)c1ccccc1)c1ccccc1O 1
O=C1C(Cl)=C(N2CCOCC2)C(=O)N1c1ccccc1 1
O=C(CN1CCN(c2ccccn2)CC1)NC1CCCCC1 1.1
OC(COc1cccc(OCC(O)CN2CCCC2)c1)CN1CCCC1 (centres undefined) 1.2
COc1ccccc1Nc1nc(N)nc(CN(C)C2CCCCC2)n1 1.3
Cc1nnc(NC(=O)CCCOc2ccccc2)s1 1
N#Cc1cc([N+](=O)[O-])ccc1Oc1cccc(/C=N/NC(=O)c2ccc(Cl)cc2)c1 1.1
O=C(COc1ccccc1)Nc1nonc1NC(=O)COc1ccccc1 0.9
CCC1Oc2ccc(Cl)cc2N(CC(=O)O)C1=O (centres undefined) 1
Cc1cccc(NC(=O)CSC(N)=O)c1C 1.7
CCOc1ccc(C(=O)NC(C(=O)NCc2ccccn2)C(C)C)cc1 (centres undefined) 0.9
CC/C(C)=N/Nc1nc2sc3c(c2c(=O)[nH]1)CC(C)(C)OC3 1.1
COc1ccc2c(CC(=O)Nc3nnc(C4CC4)s3)coc2c1 0.9
CCN1CCC(=NNC(=O)c2ccc(C)c([N+](=O)[O-])c2)CC1 1.3
CC(=O)NS(=O)(=O)c1ccc(NC(=S)NC(=O)C(C)(C)C)cc1 1.1
Cc1ccc2[nH]c(=O)c(CN(CCCN(C)C)C(=O)Nc3cccc(Cl)c3)cc2c1 1.5
COc1ccc(Cl)cc1C(=O)NCc1cn(C)nc1C 1.1
Cc1nonc1NC(=O)c1ccccc1Br 1.2
CCCOc1ccc(C2NC(=O)NC(c3ccccc3)=C2C(C)=O)cc1OCC (centres undefined) 0.9
Cc1cc(C(F)(F)F)n2ncc(-c3ccccc3)c2n1 0.9
Cc1cccc(N2C(=O)c3cccnc3C2=O)c1 1
COc1ccc(COC(=O)c2n[nH]c3ccccc23)cc1F 1.4
CN1/C(=c2/s/c(=C3/C(=O)N(c4ccccc4)NC3=Nc3ccccc3)n(C)c2=O)C(C)(C)c2ccccc21 0.7
COc1ccccc1C(=O)Nc1nc2nc(-c3ccccc3)cc(=O)n2[nH]1 1.1
CC(C)(C)N1CC(c2nc3ccccc3n2Cc2ccc(F)cc2)CC1=O (centres undefined) 1.1
COc1cccc2c1OCC1COc3c(c(=O)n(C)c(=O)n3C)C21 (centres undefined) 1
COc1cc(OC)c(C(=O)NC2CCCCCC2)cc1OC 1.7
CNC(=O)CN1C(=O)c2ccccc2S1(=O)=O 0.9
CCCCNc1ccc(C(=O)Nc2cccc(C)n2)cc1[N+](=O)[O-] 0.9
O=C(c1cccnc1NCc1ccccc1)N1CCOCC1 0.9
CC1CCN(C(NC(=O)c2ccco2)C(=O)c2ccccc2)CC1 (centres undefined) 1.1
CCOc1cccc(C(=O)Nc2cnn(Cc3ccccc3)c2)c1 0.7
CCNC(=S)NNC(=O)Cc1ccccc1 1.3
CCOc1ccccc1NC(=O)Nc1cc(OC)ccc1OC 0.8
CCOC(=O)c1nn(-c2cccc(C)c2)cc1C(=O)c1ccccc1 1.8
Clc1ccc(-c2nnc(-c3ccccc3)nc2N2CCSCC2)cc1 1.4
NC(=O)C1(N2CCCCC2)CCN(C(=S)Nc2ccc(Cl)cc2)CC1 0.9
CCOc1cc(N2CCOCC2)c(OCC)cc1NC(=O)COc1cccc2cccnc12 1.4
Cc1ccc(/C=N\n2c(-c3ccccc3)n[nH]c2=S)s1 1.3
CC(=O)c1ccc(OCCN2CCOCC2)cc1 0.9
O=C(CCCN1C(=O)c2cccc3cccc(c23)C1=O)N1CCN(Cc2ccc3c(c2)OCO3)CC1 1.6
Cc1c(CCO)c(=O)[nH]n1C(=O)c1c(F)cccc1F 0.9
CCCc1ccc(OCC(=O)NNC(=S)NC(=O)c2ccco2)cc1 1.2
COc1ccc(NC(C)=O)cc1NC(=O)CN1CCN(c2ccccn2)CC1 1
Cc1ccc(NC(=O)C(C)c2cccc(C(=O)c3ccccc3)c2)cc1 (centres undefined) 0.7
O=C(NCc1ccco1)c1ccc(Cn2c(=O)c3sccc3n(Cc3ccc(F)cc3)c2=O)cc1 1.3
CCC(=O)Nc1ccc(C(=O)Nc2cc(C)on2)cc1 0.9
Cn1c(N)c(C(=O)COC(=O)C23CC4CC(CC(C4)C2)C3)c(=O)n(C)c1=O 1.9
c1ccc2c(C[n+]3csc4ccccc43)cccc2c1 1.1
Cc1c(C(=O)CN2CCOCC2)[nH]c2ccccc12 0.9
CCn1c(C)nc2cc(C(=O)NNS(=O)(=O)c3ccc(C)cc3C)ccc21 1
COc1ccc(C(=O)NC(=S)NNC(=O)CCc2ccccc2)cc1 1
Cc1cccc(NC(=S)Nc2ccc(Br)cc2)c1 1.2
CC(C)NS(=O)(=O)c1ccc(OCC(=O)Nc2ccc3c(c2)OCCO3)cc1 0.7
Cc1ccc(-n2nc3ccc(NC(=O)/C=C/c4ccco4)cc3n2)cc1C 0.9
COc1ccc(NC(=O)C(CC(C)C)NS(=O)(=O)c2ccc3c(c2)CCN3C(C)=O)cc1OC (centres undefined) 0.8
c1ccc2c(c1)OCC(CNc1ncnc3nc[nH]c13)O2 (centres undefined) 1.6
CONC(=O)c1cc(OCC(F)(F)F)ccc1OCC(F)(F)F 1
Cc1ccc(F)c(NC(=O)CCc2ccccc2)c1 0.9
Cc1ccc(C(C(=O)NC2CCCC2)N(Cc2ccco2)C(=O)CCC(=O)Nc2ccccn2)cc1 (centres undefined) 1.7
COc1ccccc1NC(=O)c1ccc2nc(N3C(=O)CCC3=O)sc2c1 1.1
O=C(CN1C(=O)C2C3C=CC(C3)C2C1=O)NCCc1ccccc1Cl (centres undefined) 0.9
